The campaign covered roughly 220,000 compounds. About 530 (0.24%) were called active. Shown is part of a subset that was picked to be rich in actives. Entries with a potency or affinity are not part of this list. Unmarked numbers belong to inactive results. Rule as the data show it: active = inhibition above about 13%; inconclusive = no clear call, values can overlap the other calls; inactive = below that.

The target in the test is Bifunctional protein GlmU (Mycobacterium tuberculosis (strain ATCC 25618 / H37Rv)) (UniProt P9WMN3). The test can be described thus: inhibition of mycobacterial GlmU enzyme – biochemical, glucosamine-1-phosphate acetyltransferase (AID 1376).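 Also: 0% = complete reaction with vehicle and 100% = reaction without substrate.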 The conditions noted are these: M. tuberculosis GlmU acetyltransferase enzyme assay; active compounds read high;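 tested at 30 µM in the primary screen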.
Sequence of Bifunctional protein GlmU (Mycobacterium tuberculosis (strain ATCC 25618 / H37Rv)) (P9WMN3 whole entry, looked up): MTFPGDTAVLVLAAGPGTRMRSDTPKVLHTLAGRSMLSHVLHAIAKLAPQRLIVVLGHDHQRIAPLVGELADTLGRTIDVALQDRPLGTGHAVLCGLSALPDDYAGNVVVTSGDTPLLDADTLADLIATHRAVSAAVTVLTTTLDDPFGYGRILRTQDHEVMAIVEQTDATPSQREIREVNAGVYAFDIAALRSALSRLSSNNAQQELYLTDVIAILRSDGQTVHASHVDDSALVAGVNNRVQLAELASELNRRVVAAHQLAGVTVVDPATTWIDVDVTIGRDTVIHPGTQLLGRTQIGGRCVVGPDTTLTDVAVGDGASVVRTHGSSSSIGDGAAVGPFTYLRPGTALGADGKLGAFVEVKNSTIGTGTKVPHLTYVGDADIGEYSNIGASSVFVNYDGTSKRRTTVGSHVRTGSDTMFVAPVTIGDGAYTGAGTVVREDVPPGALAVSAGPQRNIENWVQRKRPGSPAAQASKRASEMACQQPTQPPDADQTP
As usually defined, the inhibition is the change of the read-out against control, counted positive when it falls. With `C[C@@H]1Cc2c(O)c(O)cc(O)c2C(=O)O1`, the inhibition is -2.99%.

Take `Cc1ccc(N2CC(C(=O)NCCC(C)C)CC2=O)cc1` (stereo not drawn): the inhibition was 1.29%.

Regarding `Cc1ccccc1NC(=O)CN1C(=O)S/C(=C\c2ccc(-c3cccc(C(=O)O)c3C)o2)C1=O`, the inhibition was -5.01%.

As to `C#Cc1ccc([C@H]2C=C(C(=O)NC3CC3)O[C@@H](OCC)[C@@H]2CCCO)cc1`, the inhibition is 3.19%.

As for `CCn1c(-c2ccc(N)cc2)nc2ccccc21`, the inhibition was 4.62%.

Regarding `O=c1oc2ccccc2c(Nc2ccc(O)cc2)c1[N+](=O)[O-]`, the inhibition was 13.3% (active).

As for `O=C(CNc1cccc(C(F)(F)F)c1)N/N=C/c1cccc(Br)c1`, the inhibition was -0.17%.

For the compound `COc1ccc(N2CC(C(=O)Nc3ccc4c(c3)OCO4)CC2=O)cc1` (stereo not drawn), the inhibition was -2.39%.

With `CC1(C)OC(=O)C(=Cc2ccc(-c3ccc(S(N)(=O)=O)cc3)o2)C(=O)O1`, the inhibition is -2.03%.

`O=C(O)c1cc(O)c2c(c1)C(=O)c1cccc(O)c1C2=O`: the inhibition was 0.69%.

On to `CC(=O)CC(c1ccc([N+](=O)[O-])cc1)c1c(O)c2ccccc2oc1=O` (stereo not drawn), for which the inhibition is 1.67%.

In the case of `Cc1ccc(S(=O)(=O)N2CC(O)CC2C(=O)OCc2nc3sc(C)c(C)c3c(=O)[nH]2)cc1` (stereo not drawn), the inhibition was 1.13%.

Turning to `CCOc1ccc(NC(=O)CSc2n[nH]c(N)n2)c([N+](=O)[O-])c1`, the inhibition is 0.6%.

`COc1cccc(C2C3=C(Nc4[nH]n(-c5ccccc5)c(=O)c42)c2ccccc2C3=O)c1` (stereo not drawn): the inhibition is -1.89%.

Take `COC(=O)N/N=C(\C)c1ccc(OC(F)F)cc1OC(F)F`: the inhibition was 6.36%.

`NC(=O)[C@H]1CC2(CC(c3cccc(NC(=O)CC(c4ccccc4)c4ccccc4)c3)=NO2)CN1C(=O)CC(c1ccccc1)c1ccccc1` (stereo partly drawn): the inhibition was 2.76%.

On to `COc1ccc(/C=C/C(=O)OCC(=O)NC(=O)NC(C)(C)C)cc1`, for which the inhibition was 1.36%.

For the compound `O=c1cc(CSc2nnc3ccccn23)c2c(ccc3ccccc32)o1`, the inhibition is 5.61%.

For the compound `Cc1ccc(-n2c(COc3cccc(C)c3)n[nH]c2=S)cc1`, the inhibition is 1.39%.

Consider `COc1cccc(OC)c1C(=O)NC(=S)NNC(=O)[C@H]1C[C@@H]1c1ccccc1`, for which the inhibition was 3.93%.

`Cc1c(C)n(C(=O)CSc2ncn[nH]2)c2ccccc12`: the inhibition was 1.07%.

Take `Nc1nc2n(n1)C(c1ccc(F)cc1)CC(c1ccc(F)cc1)N2` (stereo not drawn): the inhibition was -1.02%.

On to `COc1ccc2c(c1)c(C(=O)CN1CCOCC1)c(C)n2C`, for which the inhibition is 5.7%.

For `Cc1nn(-c2ccccc2)c(Cl)c1/C=N/Nc1ccc(Cl)c(C(=O)O)c1`, the inhibition is -0.65%.

For the compound `N=C1/C(=C\c2ccc(SCc3ccco3)o2)C(=O)N=C2SC=NN12`, the inhibition was 8.44%.

Regarding `CCn1c(SCC(=O)N2CCc3ccccc32)nnc1-c1c[nH]c2ccccc12`, the inhibition is 6.94%.

Consider `CC(CO)Nc1nc(SCc2ccccc2)nc2sc3c(c12)CCC3` (stereo not drawn), for which the inhibition was -17.2%.

As for `COc1ccc(C2C(C(C)=O)=C(O)C(=O)N2c2cccnc2)cc1OC` (stereo not drawn), the inhibition was 1.89%.

Turning to `COc1nc(-c2ccccc2)ccc1-c1noc(-c2cccs2)n1`, the inhibition is -3.99%.

Take `Cc1coc(NC(=O)CSc2nc(-c3ccc(Cl)cc3)cc(C(F)(F)F)c2C#N)n1`: the inhibition is 3.77%.

For the compound `CN1CCN(c2ccc([N+](=O)[O-])c(Sc3nncn3C)c2)CC1`, the inhibition is -2.97%.

Consider `Cn1cnc([N+](=O)[O-])c1Oc1ccc2ccccc2c1`, for which the inhibition is -3.73%.

`Cc1cccc(NC(=O)Cn2cnc3c(oc4ccccc43)c2=O)c1C`: the inhibition is 3.4%.

For `COc1cccc(-c2nnc(SCCC(=O)O)n2C)c1`, the inhibition was -2.35%.

Consider `O=[N+]([O-])c1cc(/C=N\Nc2nc(-c3ccccc3)cs2)ccc1O`, for which the inhibition is 7.14%.

`C=CCOc1c(CNc2cccc(C(=O)O)c2)cccc1OC`: the inhibition was -2.58%.

In the case of `Cc1c(Cl)cccc1NS(=O)(=O)c1ccc2c(c1)C1C=CCC1C(c1ccc(C(=O)O)cc1)N2` (stereo not drawn), the inhibition is 23.6% (active).

For `N#Cc1ccccc1CN1C(=O)S/C(=C/c2cccn2-c2cccc(C(=O)O)c2)C1=O`, the inhibition was 2.69%.

For the compound `CCc1ccc2oc(C(=O)Nc3ccc(S(N)(=O)=O)cc3)c(C)c2c1`, the inhibition is 1.87%.

For `O=C1OC(c2cccs2)=N/C1=C/c1ccc(-c2cccc(C(=O)O)c2)o1`, the inhibition was 18.7% (active).

`O=C(CSCc1ccc(Cl)cc1Cl)Nc1ccccc1C(=O)Nc1ccc(C(=O)O)cc1`: the inhibition was -3.25%.

As to `Cn1nc(C(F)(F)F)c2cc(C(=O)O)sc21`, the inhibition is 0.57%.

Regarding `CCCOC(=O)CSc1nc(N)c(C#N)c(-c2ccco2)c1C#N`, the inhibition was 2.41%.

On to `Cc1ccccc1CN1[C@@H](Cc2ccccc2)COCCS1(=O)=O`, for which the inhibition is -3.47%.

In the case of `CC(/C=C1\SC(=S)N(C(C(=O)O)C(C)C)C1=O)=C\c1ccccc1` (stereo not drawn), the inhibition is 3.64%.

Consider `CC(=O)Nc1ccc(C(=O)NNC(=O)c2cc([N+](=O)[O-])cc([N+](=O)[O-])c2)cc1`, for which the inhibition is 2.49%.

With `CC(C)S(=O)(=O)C/C(N)=N/OS(=O)(=O)c1ccc(Cl)cc1`, the inhibition was 0.64%.

Take `Cc1ccc(-n2c(-c3ccccc3)cc(/C=N/NC(=O)CC#N)c2-c2ccccc2)cc1`: the inhibition was -1.01%.

For the compound `CCC(C)C1=CC(=Nc2c(C)n(C)n(-c3ccccc3)c2=O)C=C(C(C)CC)C1=O` (stereo not drawn), the inhibition is -5.03%.

`CCOc1ccc(/C=C2\SC(=S)NC2=O)cc1OC`: the inhibition is 0.99%.

Take `Nn1c(Cc2ccc(F)cc2)n[nH]c1=S`: the inhibition was -2.75%.

`O=C(O)C1Cc2ccccc2CN1C(=O)COc1ccc(Br)cc1` (stereo not drawn): the inhibition is 12.6%.

As to `N=C1/C(=C/c2ccc(-c3cccc(C(=O)O)c3)o2)C(=O)N=C2SC=C(c3ccccc3)N12`, the inhibition was 53.6% (active).

`CCOC(=O)C1=C(C)N=C2SC(C)C(=O)N2C1c1ccc(OCC)c(OCC)c1` (stereo not drawn): the inhibition is 14.7% (active).

On to `COC(=O)c1ccccc1NC(=O)/C=C/c1ccco1`, for which the inhibition is -3.26%.

For the compound `COC(=O)c1ccc(S(=O)(=O)NCc2ccccn2)n1C`, the inhibition is -0.35%.

Consider `CC(=O)c1cc(F)c(N2CCN(C(=O)COc3ccccc3F)CC2)cc1C`, for which the inhibition was 1.65%.

In the case of `Cc1cccc(CN2C(=O)c3ccccc3Sc3ccc(C(=O)O)cc32)c1`, the inhibition is 14.3% (active).

In the case of `Cc1ccc(OCC(=O)c2c(O)c3ccccc3oc2=O)cc1C`, the inhibition is 0.96%.

As to `COCCn1nnnc1C(C(C)C)N(Cc1cccnc1)Cc1cc2cc(OC)ccc2[nH]c1=O` (stereo not drawn), the inhibition is 0.94%.

With `COc1cc(NC(=O)c2cccs2)c(C(=O)OCC(=O)c2cc(C)n(-c3ccc(F)cc3)c2C)cc1OC`, the inhibition is 3.27%.

Turning to `O=c1[nH][nH]c2c(N=Cc3ccccc3O)ccc(F)c12`, the inhibition is 28.6% (active).

With `O=C(c1ccccc1)c1ccccc1C(=O)N1CCOCC1`, the inhibition was -1.73%.

Regarding `CN1CCc2nc(SCc3cccc(Br)c3)c(C#N)cc2C1`, the inhibition was 13% (active).

Consider `COc1ccc(C(=O)NC(=S)NC(C)(C)C)cc1Br`, for which the inhibition is -2.26%.

With `Cc1oc2cc(O)ccc2c(=O)c1-c1cnn(-c2ccccc2)c1`, the inhibition was 1.72%.

On to `O=C(Cc1ccc([N+](=O)[O-])cc1)NCc1ccc2c(c1)OCO2`, for which the inhibition was -3.22%.

Regarding `CC(C)CCN1CCN(CC(c2ccccc2)c2ccccc2)CC1CCO` (stereo not drawn), the inhibition was 14% (active).

As to `O=C(c1ccccc1)N1CCN(c2ccc([N+](=O)[O-])c(NCc3cccnc3)c2)CC1`, the inhibition is -14.7%.

As to `O=C(NCc1ccc(C(=O)N2CCC3(CC2)OCCO3)cc1)c1cccc(Br)c1`, the inhibition is 1.96%.

For the compound `CC(C)(CNc1ccc([N+](=O)[O-])cc1Cl)CNS(C)(=O)=O`, the inhibition was -2.7%.

For the compound `COc1ccc(NCN2C(=O)CCC2=O)cc1`, the inhibition is 13.4% (active).

Consider `Cc1cc([N+](=O)[O-])ccc1N=Nc1c(N)[nH]n(-c2ccccc2)c1=O`, for which the inhibition is -3.05%.

On to `CCC(c1nnnn1CCC(C)C)N1CCC(C(N)=O)CC1` (stereo not drawn), for which the inhibition is 2.94%.

As for `COc1ccc(C(=O)C2CCCN(C(=O)Cc3c(C)noc3C)C2)cc1OC` (stereo not drawn), the inhibition is -6.51%.

For `COc1cc(/C=N/n2c(-c3n[nH]c4c3CCC4)n[nH]c2=S)cc(OC)c1O`, the inhibition is 0.14%.

In the case of `COc1ccc(C)cc1NC(=O)NC(C)c1ccncc1` (stereo not drawn), the inhibition was -4.98%.

As for `O=C(CN1CCC(NC(=O)Cc2ccccc2)CC1)Nc1cccc2ccccc12`, the inhibition was 4.11%.

Consider `CNC(=S)N1CCN(C(=O)c2ccco2)CC1`, for which the inhibition was 2.06%.

With `O=C(O)c1cccc(-n2cccc2/C=C2/NC(=O)N(c3ccc(Cl)cc3)C2=O)c1`, the inhibition was 68.6% (active).

Turning to `CCCCNC(=O)c1ccc(S(=O)(=O)c2ccc(Cl)cc2)c(NC(C)=O)c1`, the inhibition is 14% (active).

As for `CCN(CC)c1ccc(/C=N/N2CCN(Cc3ccccc3Cl)CC2)c(O)c1`, the inhibition is 14.1% (active).

In the case of `O=c1c(C(c2ccccc2)c2c(O)nc3n(c2=O)CCS3)c(O)nc2n1CCS2`, the inhibition is 3.94%.

Regarding `O=C(c1ccc2c(c1)OCO2)N1CCC2(CC1)OCCO2`, the inhibition was 5.09%.

Consider `O=C(O)C1Nc2ccc(OC(F)(F)F)cc2C2C=CCC12` (stereo not drawn), for which the inhibition was 13.1% (active).

For `O=C(CSc1ccc(-c2ccccn2)nn1)NC1CCCCC1`, the inhibition was -1.08%.

In the case of `CCCCN(CC)CCNC(=O)c1cn(-c2ccc(Cl)cc2)c(=O)c2ccccc12`, the inhibition was -2.06%.

For `COc1cc(/C=C2/C(=N)N3C(c4ccccc4)=CSC3=NC2=O)ccc1OCC(=O)O`, the inhibition was 14.6% (active).

With `COc1cc(C(c2c(O)c3ccccc3oc2=O)c2c(C)n(C)n(-c3ccccc3)c2=O)ccc1O` (stereo not drawn), the inhibition was 22.1%.

With `O=c1oc2cc(O)c(Cl)cc2c2ccccc12`, the inhibition is 2.71%.

Regarding `CCOC(=O)C1=C(C)N(C)C(=O)NC1c1c(C)nn(-c2ccccc2)c1C` (stereo not drawn), the inhibition is -0.97%.

`N#Cc1c(N2CCCC2)nc(N)c2c(N)nc(N3CCCC3)cc12`: the inhibition is -6.67%.

On to `Cc1oc(/N=C/c2c(O)ccc3ccccc23)c(C#N)c1C`, for which the inhibition is -4.74%.

(Values after PubChem BioAssay AID1376 (SRMLSC, 2008).)
